# Measurements reported in PubChem BioAssay (EPA / NIEHS).
# Active and inactive are the calls of the source. Rule for the calls: active = hit-call score of the fitted dose curve at least 0.9, where 1 is the maximum; inactive = score below 0.9.
# Test system: not listed separately
# Test: ATG_MRE_CIS: Attagene CIS-FACTORIAL HepG2 Assay for human Metal Responsive Element (MRE) (AID 2282954)
# Conditions: HepG2 MRE cis-reporter transcription, Attagene multiplex; actives raise or lower the signal
# Outline: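 After a 24 h chemical exposure, transiently transfected HepG2 cells yield RNA whose reporter sequences are amplified, FAM-labelled and sized by capillary electrophoresis. Curves are fitted bidirectionally relative to DMSO.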
Structure (SMILES),outcome,AC50
CNC(=C[N+](=O)[O-])NCCSCc1csc(CN(C)C)n1,inactive,
O=C1CCCCCCCCCCCCCC1,inactive,
CCCC(=O)OC/C=C(\C)CCC=C(C)C,inactive,
CCCCCCC(O)CCCCCCCCCCC(=O)OC (configuration not stated),inactive,
COC(=O)c1ccccc1,inactive,
O=C(O)/C=C/C(=O)O,inactive,
O=S(=O)(O)c1cccc2ccccc12,inactive,
C/C=C(\C)C(=O)OCC/C=C\CC,inactive,
CC/C=C\CC/C=C/C(OCC)OCC,,136 µM (active)
C=CCOCC(CC)(CO)COCC=C,inactive,
CN1CCCC1,inactive,
CCCCCCC1CCC(=O)O1 (configuration not stated),inactive,
O=[N+]([O-])c1ccccc1C(F)(F)F,inactive,
CCC(=O)OCc1ccc(OC)cc1,inactive,
CCc1cc(C(N)=S)ccn1,inactive,
COc1cccc(OC)c1C(=O)O,inactive,

Structure (SMILES),outcome,AC50
C=C1CC[C@H]2C[C@@H]1C2(C)C,inactive,
CCCCCC1CCCC(=O)O1 (configuration not stated),inactive,
Cc1cc2nc3c(=O)[nH]c(=O)nc-3n(C[C@H](O)[C@H](O)[C@H](O)CO)c2cc1C,inactive,
Cc1cc(-n2nc3ccc(Cl)cc3n2)c(O)c(C(C)(C)C)c1,inactive,
O=C(OCc1ccccc1)c1ccccc1,inactive,
CC(=O)Nc1c(I)c(NC(C)=O)c(I)c(C(=O)O)c1I,inactive,
CC(C)=CCOC(=O)c1ccccc1,inactive,
CC(C)(C)NC(=O)[C@@H]1CN(Cc2cccnc2)CCN1C[C@@H](O)C[C@@H](Cc1ccccc1)C(=O)N[C@H]1c2ccccc2C[C@H]1O,inactive,
Oc1cccc2ccccc12,inactive,
C=CN1CCCCCC1=O,inactive,
Oc1ccc(Oc2ccccc2)cc1,,79 µM (active)
CC(=O)CCc1ccccc1,inactive,
CNC[C@H](O)[C@@H](O)[C@H](O)[C@H](O)CO,inactive,
CN(C)c1ccc(C(c2ccccc2)c2ccc(N(C)C)cc2)cc1,inactive,
c1ccc2c(c1)Oc1ccccc1S2,inactive,
CCCCCC[C@@H](O)C/C=C\CCCCCCCC(=O)O,,139 µM (active)

# Test system: not listed separately
# Test: ATG_PBREM_CIS: Attagene CIS-FACTORIAL HepG2 Assay for human Phenobarbital-responsive Enhancer Module (PBREM) (AID 2282955)
# Conditions: HepG2 PBREM cis-reporter, Attagene multiplexed transcription; actives raise or lower the signal
# Outline: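 Measures endogenous factor action on a phenobarbital-responsive enhancer module. HepG2 transiently carrying cis reporters, 24 h treatment, mRNA read-out by RT-PCR plus capillary electrophoresis.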
row,Structure (SMILES),outcome
1,CNC(=C[N+](=O)[O-])NCCSCc1csc(CN(C)C)n1,inactive
2,O=C1CCCCCCCCCCCCCC1,inactive
3,CCCC(=O)OC/C=C(\C)CCC=C(C)C,inactive
4,CCCCCCC(O)CCCCCCCCCCC(=O)OC (configuration not stated),inactive
5,O=C(O)/C=C/C(=O)O,inactive
6,C/C=C(\C)C(=O)OCC/C=C\CC,inactive
7,CC/C=C\CC/C=C/C(OCC)OCC,inactive
8,C=CCOCC(CC)(CO)COCC=C,inactive
9,CN1CCCC1,inactive
10,CCO[Si](CCCN)(OCC)OCC,inactive
11,CCCCCCC1CCC(=O)O1 (configuration not stated),inactive
12,O=[N+]([O-])c1ccccc1C(F)(F)F,inactive
13,CCC(=O)OCc1ccc(OC)cc1,inactive
14,CCC(C)=NO,inactive
15,COc1cccc(OC)c1C(=O)O,inactive
16,CCCCCC1CCCC(=O)O1 (configuration not stated),inactive

row,Structure (SMILES),outcome
1,COC(=O)[C@]1(C)CCC[C@@]2(C)[C@H]1CC=C1C=C(C(C)C)CC[C@@H]12,inactive
2,Cc1cc2nc3c(=O)[nH]c(=O)nc-3n(C[C@H](O)[C@H](O)[C@H](O)CO)c2cc1C,inactive
3,Cc1cc(-n2nc3ccc(Cl)cc3n2)c(O)c(C(C)(C)C)c1,inactive
4,O=C(OCc1ccccc1)c1ccccc1,inactive
5,CCCCCCC1CCCC(=O)O1 (configuration not stated),inactive
6,c1ccc(CNc2ncnc3nc[nH]c23)cc1,inactive
7,NC(=O)c1ccc(N)cc1,inactive
8,CC(C)(C)NC(=O)[C@@H]1CN(Cc2cccnc2)CCN1C[C@@H](O)C[C@@H](Cc1ccccc1)C(=O)N[C@H]1c2ccccc2C[C@H]1O,inactive
9,Oc1cccc2ccccc12,inactive
10,Oc1ccc(Oc2ccccc2)cc1,inactive
11,CC(=O)CCc1ccccc1,inactive
12,CNC[C@H](O)[C@@H](O)[C@H](O)[C@H](O)CO,inactive
13,CN(C)c1ccc(C(c2ccccc2)c2ccc(N(C)C)cc2)cc1,inactive
14,c1ccc2c(c1)Oc1ccccc1S2,inactive
15,CCCCCC[C@@H](O)C/C=C\CCCCCCCC(=O)O,inactive

# Biological target: Paired box protein Pax-6 (Homo sapiens) (UniProt P26367)
# Sequence (P26367 whole entry, looked up): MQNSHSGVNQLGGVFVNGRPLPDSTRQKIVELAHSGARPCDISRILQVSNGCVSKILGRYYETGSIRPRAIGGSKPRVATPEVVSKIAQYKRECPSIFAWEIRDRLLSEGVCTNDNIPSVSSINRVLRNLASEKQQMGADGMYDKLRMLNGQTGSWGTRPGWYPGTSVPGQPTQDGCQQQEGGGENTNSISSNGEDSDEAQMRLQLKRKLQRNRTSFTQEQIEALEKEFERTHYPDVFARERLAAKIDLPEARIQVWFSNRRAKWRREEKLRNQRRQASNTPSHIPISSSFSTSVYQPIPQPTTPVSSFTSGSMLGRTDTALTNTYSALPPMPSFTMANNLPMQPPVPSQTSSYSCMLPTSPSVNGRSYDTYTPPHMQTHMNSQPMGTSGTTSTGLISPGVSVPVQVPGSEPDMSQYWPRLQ
# Test: ATG_Pax6_CIS: Attagene CIS-FACTORIAL HepG2 Assay for human Paired Box 6 (PAX6) (AID 2282956)
# Conditions: HepG2 CIS-FACTORIAL PAX6 reporter transcription, RNA readout; actives raise or lower the signal
# Outline: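 Multiplexed cis-reporter HepG2 system; 24 h treatment; reporter mRNA read by RT-PCR/CE fluorescence; bidirectional fit vs DMSO.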
row,Structure (SMILES),outcome
1,CNC(=C[N+](=O)[O-])NCCSCc1csc(CN(C)C)n1,inactive
2,O=C1CCCCCCCCCCCCCC1,inactive
3,CCCC(=O)OC/C=C(\C)CCC=C(C)C,inactive
4,CCCCCCC(O)CCCCCCCCCCC(=O)OC (configuration not stated),inactive
5,COC(=O)c1ccccc1,inactive
6,O=C(O)/C=C/C(=O)O,inactive
7,O=S(=O)(O)c1cccc2ccccc12,inactive
8,C/C=C(\C)C(=O)OCC/C=C\CC,inactive
9,CC/C=C\CC/C=C/C(OCC)OCC,inactive
10,C=CCOCC(CC)(CO)COCC=C,inactive
11,CN1CCCC1,inactive
12,CCO[Si](CCCN)(OCC)OCC,inactive
13,CCCCCCC1CCC(=O)O1 (configuration not stated),inactive
14,O=[N+]([O-])c1ccccc1C(F)(F)F,inactive
15,CCC(=O)OCc1ccc(OC)cc1,inactive
16,CCc1cc(C(N)=S)ccn1,inactive
17,CCC(C)=NO,inactive
18,COc1cccc(OC)c1C(=O)O,inactive
19,C=C1CC[C@H]2C[C@@H]1C2(C)C,inactive
20,CCCCCC1CCCC(=O)O1 (configuration not stated),inactive

row,Structure (SMILES),outcome
1,COC(=O)[C@]1(C)CCC[C@@]2(C)[C@H]1CC=C1C=C(C(C)C)CC[C@@H]12,inactive
2,Cc1cc2nc3c(=O)[nH]c(=O)nc-3n(C[C@H](O)[C@H](O)[C@H](O)CO)c2cc1C,inactive
3,Cc1cc(-n2nc3ccc(Cl)cc3n2)c(O)c(C(C)(C)C)c1,inactive
4,O=C(OCc1ccccc1)c1ccccc1,inactive
5,CCCCCCC1CCCC(=O)O1 (configuration not stated),inactive
6,c1ccc(CNc2ncnc3nc[nH]c23)cc1,inactive
7,NC(=O)c1ccc(N)cc1,inactive
8,CC(=O)Nc1c(I)c(NC(C)=O)c(I)c(C(=O)O)c1I,inactive
9,CC(C)=CCOC(=O)c1ccccc1,inactive
10,CC(C)(C)NC(=O)[C@@H]1CN(Cc2cccnc2)CCN1C[C@@H](O)C[C@@H](Cc1ccccc1)C(=O)N[C@H]1c2ccccc2C[C@H]1O,inactive
11,Oc1cccc2ccccc12,inactive
12,C=CN1CCCCCC1=O,inactive
13,Oc1ccc(Oc2ccccc2)cc1,inactive
14,CC(=O)CCc1ccccc1,inactive
15,CNC[C@H](O)[C@@H](O)[C@H](O)[C@H](O)CO,inactive
16,CN(C)c1ccc(C(c2ccccc2)c2ccc(N(C)C)cc2)cc1,inactive
17,c1ccc2c(c1)Oc1ccccc1S2,inactive
18,CCCCCC[C@@H](O)C/C=C\CCCCCCCC(=O)O,inactive
19,CC[N+](CC)(CC(=O)Nc1c(C)cccc1C)Cc1ccccc1 (tested in a mixture with another compound),inactive
